Measurements reported in PubChem BioAssay (NCI).
About 83,000 compounds went through this panel and 20% of them were active in at least one assay; those are over-represented in the sample as a whole.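 A percent growth of 40 corresponds to 60% growth inhibition; 0 means no net growth; -100 means all cells died. Active threshold: below 10.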 Unmarked numbers belong to inactive results. Active and inactive are the calls of the source.

Tests used:
Assay in all cases: NCI-60 one-dose screen, 48 h (100 = growth as untreated, 0 = no growth, -100 = all killed)
Settings in all cases: 10 µM unless noted
[1] = test system: SR leukemia
[2] = test system: RPMI-8226 leukemia
[3] = test system: OVCAR-8 ovarian
[4] = test system: OVCAR-5 ovarian
[5] = test system: OVCAR-4 ovarian
[6] = test system: SK-OV-3 ovarian
[7] = test system: IGROV1 ovarian
[8] = test system: OVCAR-3 ovarian
[9] = test system: HS 578T breast
[10] = test system: NCI/ADR-RES ovarian

Row | Structure (SMILES) | growth [1] | growth [2] | growth [3] [%] | growth [4] [%] | growth [5] [%] | growth [6] [%] | growth [7] [%] | growth [8] [%] | growth [9] [%] | growth [10] [%]
1 | NS(=O)(=O)c1ccc(CCn2c(SCC(=O)N/N=C/c3ccccc3O)nc3ccccc3c2=O)cc1 | 19.9% | 32.1% | 36.9 | 69.2 | 83.3 | 59.2 | 64.4 | 23.8 | 37.5 | 92.3
2 | CC(C)(C)c1nn(-c2ccccc2)c2c1C(=O)CSC(c1ccc3c(c1)OCO3)N2 (centres undefined) | 78.8% | 102% | 109 | 95.7 | 103 | 95.4 | 88.5 | 93.2 | 101 | 88.2
3 | CN1C(=O)NC(Cc2c[nH]c3c(Cl)cccc23)C1=O (centres undefined) | 101% | 119% | 112 | 102 | 101 | 113 | 108 | 90.8 | 103 | 100
4 | COc1cc(/C=C2\CN(C(=O)OC(C)(C)C)C/C(=C\c3ccc(O)c(OC)c3)C2=O)ccc1O | 79.9% | 71.8% | 89.6 | 107 | – | 105 | 110 | 98.6 | 91.3 | 102
5 | CC(C)(C)OC(=O)N1CCCN(CCNc2nccc(-c3c(-c4cccc(O)c4)nc4sccn34)n2)S1(=O)=O | 77.3% | 96.8% | 96.8 | 114 | – | 69.5 | 79.5 | 119 | 109 | 99
6 | C(=Nc1ccc(-c2ccc(N=Cc3ccccc3)cc2)cc1)c1ccccc1 | 86.3% | 103% | 109 | 116 | – | 103 | 87.6 | 111 | 82.1 | 101
7 | CCc1c(C)c2ccc(O)c(-c3cc(-c4ccccc4)c(C#N)c(=O)[nH]3)c2oc1=O | 95.5% | 81% | 100 | 95.1 | – | 95.9 | 101 | 88.8 | 118 | 99.9
8 | Cc1ccc([C@H]2c3[nH]c4ccccc4c3C[C@H]3C(=O)N(CCCCCCC(=O)NO)CC(=O)N23)cc1 | 10.6% | 3.03% (active) | 39.5 | 44.7 | – | 63.3 | 57.3 | 47 | 52.5 | 94.5
9 | O=C(Nc1ccncc1)C(=O)c1cn(S(=O)(=O)c2cccc(Cl)c2F)c2ccccc12 | 20% | 50.2% | 82.1 | 101 | – | 97.3 | 70.9 | 74.7 | 84.7 | 59.3
10 | CN(C)c1nc(-c2cccs2)n2nc(-c3ccco3)cc2n1 | 74.1% | 73.2% | 96 | 99.4 | – | 90.2 | 81.1 | 101 | 99.2 | 93.5
11 | C[C@@H]1N=C(c2ccc3ccccc3c2)Nc2nc3ccccn3c2C1=O | 30.5% | 43.8% | 54.4 | 90.6 | 74.5 | – | 32.1 | 16.9 | – | 44.5
12 | COc1ccc2nc3ccccc3c(NCc3ccc(C)cc3)c2c1 | -12.7% (active) | -46.2% (active) | 28.7 | 34 | – | 52.7 | 17.2 | 46.9 | 42.7 | 23.8
13 | Cc1ccc(C)c(NC(=O)c2sc3c(=O)[nH]cnc3c2C)c1 | 15.8% | 87.7% | 98.2 | 127 | – | 101 | 79.8 | 70.7 | 78.9 | 58
